High-throughput results (PubChem)
The list is not random: actives were taken first. Their share in the collection is about 7.5%.
FLuc counter: inhibits or activates purified firefly luciferase, miR-21 counter-screen; purified FLuc, Km substrates, luminescence inhibition; Potency, µM (doses to about 57.5 µM), hits mostly inhibitors; 6.9% of 360,000 active; note: nearly all actives have a fitted effect of over 55% in size
Target sequence (P08659 whole entry, looked up): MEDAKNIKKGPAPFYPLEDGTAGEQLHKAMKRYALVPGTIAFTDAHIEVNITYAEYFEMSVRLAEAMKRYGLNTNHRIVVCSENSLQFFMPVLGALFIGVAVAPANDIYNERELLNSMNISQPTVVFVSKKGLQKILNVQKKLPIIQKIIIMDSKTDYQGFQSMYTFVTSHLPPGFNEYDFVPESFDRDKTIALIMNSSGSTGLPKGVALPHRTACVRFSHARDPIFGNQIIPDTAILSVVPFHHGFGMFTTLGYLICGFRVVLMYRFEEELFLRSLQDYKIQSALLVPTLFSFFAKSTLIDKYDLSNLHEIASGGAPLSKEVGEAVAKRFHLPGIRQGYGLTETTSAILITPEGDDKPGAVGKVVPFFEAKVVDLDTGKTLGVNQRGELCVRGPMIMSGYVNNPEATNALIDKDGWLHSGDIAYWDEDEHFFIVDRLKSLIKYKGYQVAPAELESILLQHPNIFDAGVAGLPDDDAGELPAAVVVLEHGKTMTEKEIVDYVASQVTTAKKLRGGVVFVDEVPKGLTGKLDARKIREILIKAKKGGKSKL
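Purified P. pyralis luciferase, 10 nM final, with Km-level 10 uM D-luciferin and 10 uM ATP in 50 mM Tris acetate pH 7.5, 10 mM Mg acetate, 0.01% Tween-20, 0.05% BSA; 6-point qHTS titration about 60 µM downward; luminescence read.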
SMN2 splice enh: enhancers of SMN2 splice variant expression; 2.8% of 210,000 active; Potency, µM (series often up to 46.1 µM), usual class: activators; HEK293 SMN2-luciferase splicing reporter, luminescence, 30-36 h; note: nearly all actives have a fitted effect of over 55% in size
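HEK293 cells carry an SMN2 minigene-luciferase reporter in which exon 7 inclusion puts luciferase in frame. Cells were seeded at 2000 cells/well, attached for 10-12 hours, then exposed to compounds for 30-36 hours at 37C before ONE-Glo luminescence.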
Rab9 prom act: activates the Rab9 promoter; 2.8% of 320,000 active; Potency, µM (series often up to 9.22 µM), usual class: activators; Huh7 Rab9 promoter-luciferase reporter, luminescence, 24 h; note: nearly all actives have a fitted effect of over 60% in size
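Cells were plated at 1500 per well in reduced-serum medium with 10% FBS and left 2 h. Compound in DMSO was then added for 24 h at 37 °C. Reporter signal was read by luminescence after 10 min with luciferase detection reagent.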
NPC1 promoter act: activates the NPC1 promoter. 2.4% of 320,000 active. Huh7 NPC1 promoter luciferase reporter, 24 h. Potency, µM (highest dose often 9.22 µM), actives largely listed as activators. AID 485313; note: nearly all actives have a fitted effect of over 60% in size
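NPC1 promoter–luciferase Huh7 cells; 24 h compound; luminescence.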
ELG1 genotoxic: genotoxicity induction in ELG1-luciferase HEK293T cells. 1.3% of 330,000 active. AID 504466. HEK293T ELG1-luciferase reporter, luminescence, 16 h. Potency, µM (top dose mostly 46 µM), usual class: activators; note: nearly all actives have a fitted effect of over 60% in size
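Step 1: seed 2,000 HEK293T ELG1-luciferase cells per well. Step 2: add compound or DMSO, incubate 16 hr at 37 °C. Step 3: ONE-Glo, 30 min at room temperature, read luminescence.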
A number is an active result; 0 = inactive; ? = inconclusive; - = not tested or not shown. Calls come from the whole dose curve; as a rule, active = well fitted curve in the direction sought with a large enough effect; inconclusive = small, poorly fitted or top-dose-only effect, or another doubt; inactive = no such curve, though single readings can be large; an effect the other way counts as inactive or inconclusive.

SMILES	FLuc counter	SMN2 splice enh	Rab9 prom act	NPC1 promoter act	ELG1 genotoxic
Cc1ccc(/C=C/C(=O)c2ccccc2O)cc1	1.2µM	-	0	0	?
CCCc1ccc(C(=O)NNc2ccccc2F)cc1	17µM	-	?	?	?
COc1ccccc1-c1cc(C(=O)NCc2ccccc2)no1	24µM	0	0	0	0
Brc1ccc(-c2cn3c(n2)CCc2ccc4cccnc4c2-3)cc1	13.5µM	0	0	0	0
CCN(CC)S(=O)(=O)c1ccc2c(c1)N(CC(=O)NCCCN1CCN(c3cc(C)ccc3C)CC1)C(=O)CO2	0	-	-	-	-
O=C(CSc1ccc(-c2ccccc2)nn1)Nc1ccc2c(c1)OCCO2	11µM	16µM	?	0	?
O=C(NC(=O)c1ccccc1)Nc1ccc(-c2cnco2)cc1	?	-	?	?	0
Nc1nnc(-c2ccc(Cl)cc2)o1	?	-	0	0	0
O=C(Nc1cccc(Cl)c1Cl)c1ccc(-c2ccccc2)cc1	?	?	?	2.5µM	?
COc1ccc(C(=O)c2oc3ccc(OC)cc3c2N)cc1	7.6µM	14µM	2.8µM	2.8µM	13µM
CC(C)=NOC(=O)c1ccc(-c2ccccc2)cc1	8.5µM	?	0	0	0
O=C(N/N=C\c1cccc(Cl)c1)c1ccc(Cn2cccn2)o1	12µM	0	0	0	0
O=C(COc1ccc2ccccc2c1)Nc1ccc2c3c(cccc13)CC2	0	0	0	0	0
O=C(NCc1ccccc1)c1ccc2c(c1)OCCO2	?	0	?	0	0
COc1ccc(C(=O)/C=C/c2ccc(C)cc2)c(OC(=O)c2ccc([N+](=O)[O-])cc2)c1	6.75µM	0	0	0	0
O=C(Nc1nc(-c2nc3ccccc3s2)cs1)C1CC1	3.01µM	7.08µM	0.708µM	1.41µM	2.59µM
CCc1c(C)nc2cc(-c3ccc(Cl)cc3)[nH]n2c1=O	8.5µM	-	?	4µM	?
O=C(N/N=C/c1ccccn1)NC12CC3CC(CC(C3)C1)C2	16.9µM	-	?	?	0
CC(C)C(=O)Nc1nnc(-c2ccco2)s1	0	-	0	0	0
CCCc1ccc(-c2cc(C(=O)NN3CCOCC3)c3ccccc3n2)cc1	1.69µM	?	?	?	0
O=C1CCC(=O)N1CC(O)COc1ccccc1 (configuration not stated)	0	-	0	0	0
CCN(CC)S(=O)(=O)c1ccc(C(=O)OCCN2C(=O)CCC2=O)cc1	0	0	0	0	0
Cn1ccnc1SCC(=O)Nc1ccc(Cl)cn1	0	0	0	0	0
CCCN1C(=O)/C(=C\c2nc3ccccc3c(=O)[nH]2)c2ccccc21	0	-	0	0	0
O=C(CSCc1ccccc1F)NCc1ccccc1	24µM	?	?	?	?
SMILES	FLuc counter	SMN2 splice enh	Rab9 prom act	NPC1 promoter act	ELG1 genotoxic
CCCCn1c(N)c(N(CC)C(=O)c2ccc(-c3ccc(Cl)cc3)o2)c(=O)[nH]c1=O	-	-	0	0	0
COc1ccc2c(c1)c(/C=N/Nc1ccc(C(=O)O)cc1)c(C)n2C	4.78µM	-	0	?	?
CCCC(=O)Nc1cnc(NC(=O)c2cccc(F)c2)cc1C	9.53µM	2µM	0.631µM	0.447µM	0.461µM
O=[N+]([O-])c1ccc(O)c(C=Nc2ccc3oc(Cc4ccc(Cl)cc4)nc3c2)c1	0	0	0	0	0
O=c1[nH]ncc(N/N=C\c2ccc(O)cc2O)c1Cl	?	0	0	0	?
Cc1cccc(NS(=O)(=O)c2nnc(NC(=O)CC(C)C)s2)c1	0	-	0	0	0
COc1ccc(C(=O)Nc2ccc(NC(=O)c3ccccn3)cn2)cc1	?	-	0	0	0
Cc1ccc(NC(=O)c2ccncc2)cc1S(=O)(=O)N(C)C	0	0	0	0	0
COc1ccc(C2=C(C)C(=O)N(Cc3ccc(C(=O)Nc4ccc(C)c(C)c4)cc3)S2(=O)=O)cc1	0	-	-	-	-
O=C(O)c1ccc(N=NN2CCCCCC2)cc1	11µM	4.5µM	0.32µM	?	0
COc1ccc(N2CCN(CC(=O)Nc3nc4c(s3)CC(C)CC4)CC2)cc1 (configuration not stated)	0	0	0	0	0
CC(C)c1ccc(OCC(=O)Nc2ccc(S(=O)(=O)Nc3ncccn3)cc2)cc1	9.53µM	0	-	-	-
CCOc1ccc(C(=O)NC(=S)Nc2cccc(S(=O)(=O)NC3=NCCC3)c2)cc1	12µM	0	0	0	?
CCOc1cc(/C=N/NC(=O)c2ccc(-c3csc(Nc4ccc(C)cc4)n3)cc2)ccc1OCC(=O)O	?	13µM	2.8µM	3.2µM	0
COc1ccc(-c2cc3c(=O)n(CC(=O)N4CCN(C)CC4)ncn3n2)cc1	2.4µM	-	5µM	?	?
Cc1cc(C)c2c(n1)sc1c(=O)[nH]c(SCc3ccccc3)nc12	0	0	0	0	0
CC(NC(=O)C1C2C=CC(C2)C1C(=O)O)c1ccccc1 (configuration not stated)	0	0	0	0	0
CCCCc1ccc(NC(=S)N2CCN(C)CC2)cc1	15.1µM	-	0	0	0
O=C1N/C(=N\N=C\c2cccs2)SC1Cc1ccc(Cl)cc1 (configuration not stated)	0	0	0	0	0
Fc1cccc(CSc2nc3ncc(Cl)cc3[nH]2)c1	0	-	0	0	0
NS(=O)(=O)c1ccc(CCNC(=O)c2cc(-c3ccc(Br)cc3)nc3ccccc23)cc1	?	0	0	0	0
O=C(/C=C\c1ccc2c(c1)OCO2)NC1CC(=O)N(c2ccc(F)cc2)C1 (configuration not stated)	0	-	-	-	-
CCC1CCc2nc3sc(C(=O)Nc4ccc(C)cc4C)c(N)c3cc2C1 (configuration not stated)	0	0	-	-	-
CC(C)(C)c1ccc(/C=C/C(=O)Nc2cccnc2)cc1	2.69µM	-	1.12µM	2µM	2.31µM
CCOc1ccc(/C=N/NC(=O)CC(=O)NCc2ccccc2)cc1	?	0	0	0	0
SMILES	FLuc counter	SMN2 splice enh	Rab9 prom act	NPC1 promoter act	ELG1 genotoxic
CCCCC(=O)NNC(=O)CC(=O)Nc1ccccc1C(=O)O	0	-	0	0	0
O=C(O)COc1ccc2c(-c3ccccc3)cc(=O)oc2c1	19µM	?	0	0	0
C[C@@H]1CN(Cc2nc(-c3cccs3)no2)C[C@H](C)O1	0	0	0	0	0
CCOC(=O)N1CCc2c(sc(NCc3ccc(N(CC)CC)cc3)c2C(=O)Nc2cc(OC)ccc2OC)C1	0	-	-	-	-
O=C(O)c1ccc(NNC(=S)Nc2cc(C(F)(F)F)ccc2Cl)cc1	24µM	-	0	0	18µM
COCCNc1nc2sc3c(c2c(=O)n1Cc1ccco1)CCCCC3	?	32µM	2µM	?	?
